High-throughput results from PubChem BioAssay.
A selection: hits, their analogues and other compounds. The true share with any hit is near 4.1%.
hcDAF12 agonist: activators of H. contortus DAF-12 nuclear receptor; HEK293 hcDAF-12 lit1-tk-luc reporter, luminescence; 0% DMSO, 100% Δ7-dafachronic acid; activation, % at 6.8 µM; 1.4% of 370,000 active;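 active = activation above the mean of all tested compounds plus 3 SD, cut at about 5.5% in these data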;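 note: 100% = response to 3 µM Δ7-dafachronic acid high control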
DAX1 inh-1: inhibits human nuclear receptor DAX1. P51843. inhibition, % at 6.75 µM. HEK293 Gal4-DAX1 luciferase reporter, luminescence. 0.99% of 340,000 active;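 active = inhibition above the mean over all tested compounds plus 3 SD, cut at about 4.2% in these data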;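 note: 0% = DAX1-transfected cells with DMSO and 100% = empty-vector control cells with DMSO; inhibition shows as a rise in luminescence from relieved DAX1 repression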
Target sequence (P51843 207-470 limits assumed): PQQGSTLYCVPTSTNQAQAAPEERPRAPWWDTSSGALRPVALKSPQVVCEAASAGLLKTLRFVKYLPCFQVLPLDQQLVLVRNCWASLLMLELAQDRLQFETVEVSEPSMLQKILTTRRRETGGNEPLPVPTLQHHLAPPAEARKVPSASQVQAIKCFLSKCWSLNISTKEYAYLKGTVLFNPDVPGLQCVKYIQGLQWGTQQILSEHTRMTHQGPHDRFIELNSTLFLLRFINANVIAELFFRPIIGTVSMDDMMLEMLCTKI
DAX1 inh-2: inhibitors of DAX1 repression of SF-1 activated StAR promoter; HEK293T StAR-luciferase reporter, SF-1/DAX-1 repression relief; inhibition, % at 6.8 µM; 1.1% of 370,000 active; AID 652010;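 active = inhibition above the mean over all tested compounds plus 3 SD, cut at about 3.6% in these data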;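 note: 0% = DAX-1 cells with DMSO and 100% = cells lacking DAX-1 with DMSO; higher inhibition means more luminescence from relief of DAX-1 repression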
ssDAF-12 act: activates DAF-12 receptor from parasite S. stercoralis. 1% of 370,000 active. activation, % at 6.8 µM. AID 652126. HEK293 ssDAF-12/GRIP1 lit1-tk-luc reporter, luminescence; % of 3 µM dafachronic acid response;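 active = activation above the mean over all tested compounds plus 3 SD, cut at about 0.9% in these data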;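 note: 0% = DMSO-only wells and 100% = 3 µM delta7-dafachronic acid wells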
hgDAF12 agonist: hgDAF-12 agonism, primary luciferase screen. HEK293 GAL4-hgDAF12 UAS-luciferase reporter, agonist luminescence; normalized to butyrate control. activation, % at 6.8 µM. 1.8% of 370,000 active;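 active = activation above a cutoff set at the mean of all screened compounds plus 3 SD, cut at about 10% in these data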;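 note: 0% = DMSO wells and 100% = sodium butyrate wells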
* marks the source's active call; other numbers are inactive results; . = no result given.

SMILES | hcDAF12 agonist | DAX1 inh-1 | DAX1 inh-2 | ssDAF-12 act | hgDAF12 agonist
CC1CCN(C(=O)CSc2nc3ccccc3s2)CC1 | 6.5* | 4.6* | 2.2 | 0.0 | 12.4*
COc1ccccc1C1=NOC(Cn2c(=O)c3c(ncn3C)n(C)c2=O)C1 (centres undefined) | 5.2 | 0.0 | 0.4 | 0.9* | 1.3
O=C(Nc1cccc(NC(=O)c2ccc(Cl)cc2)n1)c1ccc(Cl)cc1 | 0.4 | 0.7 | -0.3 | -1.3 | 1.4
COC(/C=C/Nc1ccc(C)cc1)=C(C#N)C#N | 5.6* | -0.4 | 0.3 | 0.2 | -0.5
CCCCN(C(=O)CCN1C(=O)C2CC=CCC2C1=O)c1c(N)n(CCCC)c(=O)[nH]c1=O (centres undefined) | -1.4 | 4.3* | 0.2 | -1.4 | 1.7
Cc1cccc(C2=NN(c3ccccc3)[C@@H](C(=O)N3CCOC3=O)[C@@H]2C)c1 | 2.1 | 0.0 | 3.7* | -0.8 | 1.9
CCC(=O)Nc1ccc(S(=O)(=O)Nc2ccccn2)cc1 | 5.0 | -0.4 | 0.8 | 1.4* | 2.5
CN(C)c1cccc2c1c(NC(=O)c1ccc(Cl)cc1)nn2C | 3.6 | 5.7* | -1.0 | 0.8 | -1.3
O=C(Nc1cccnc1Cl)c1ccc(Cl)cc1 | 1.3 | 2.3 | 0.7 | -0.4 | 12.4*
Cc1ccccc1CN1CCCCC(NC(=O)c2ccc(COc3ccccc3)cc2)C1=O (centres undefined) | -6.7 | . | -4.5 | -2.4 | -6.9
CN(C)CCCSc1nc2ccccc2s1 | 3.7 | 0.7 | -0.3 | 2.0* | 3.7
Cc1ccc(NC(=O)c2snc3ccc(Cl)cc23)cc1C | 6.0* | 1.8 | 2.2 | 0.1 | 10.4
CCS(=O)(=O)N1CCN(C2CCC(C)CC2)CC1 (centres undefined) | -1.5 | -0.4 | 0.7 | 1.1* | 2.5
CCCCN(C)C(=O)CN1C(=O)C2CCCCN2C(=O)c2ccccc21 (centres undefined) | -2.8 | . | -0.6 | 0.3 | -1.4
CCN1Cc2nnn(CC3CCCCC3)c2-c2ccccc2S1(=O)=O | -1.5 | . | -1.6 | -1.9 | -1.6
COc1ccc(C2=CCN(C)C(=O)N2c2ccc([N+](=O)[O-])cc2)cc1 | -2.5 | . | -0.3 | 0.0 | 1.6
CN1C(=O)C(O)(CC(=O)/C=C/c2ccco2)c2cc(Br)ccc21 (centres undefined) | 2.9 | -1.1 | 0.6 | -0.5 | 3.7
Cc1cc(-c2ccccc2)nc(N/N=C/c2ccc(O)cc2)n1 | -0.7 | -0.9 | 3.9* | -0.8 | 3.3
CCC(=O)NC(Cc1ccccc1)c1nc2ccccc2[nH]1 (centres undefined) | 0.8 | 4.2* | -0.4 | -0.5 | -3.0
CC(NCc1ccco1)C(=O)N1CCN(c2cccc(C(F)(F)F)c2)CC1 (centres undefined) | -0.8 | . | -1.6 | -1.7 | -0.6
COc1cc(OC)c(OC)cc1/C=C1\Oc2cc(OCC(=O)N3Cc4ccccc4C[C@H]3C(=O)O)ccc2C1=O | . | 4.5* | . | . | .
Cc1cc(N2CCN(CC(C)(C)O)C[C@H]2C)ccc1N1CCN(CC(C)(C)O)[C@@H](C)C1 | -1.5 | . | -0.3 | -1.1 | -3.9
CN[C@H]1C[C@@H](c2ccccc2Br)N(C(C)=O)C[C@H]1CO | -1.2 | . | 0.9 | -1.1 | -2.3
O=C(OCc1cn(Cc2ccc(Cl)cc2)nn1)N1CCCC1 | 0.0 | . | -0.8 | -0.9 | -1.7
Cc1ccc(NC(=O)c2cc3ccccc3o2)cc1S(=O)(=O)N(C)C | 3.0 | 3.0 | 1.4 | 0.0 | 10.9*
SMILES | hcDAF12 agonist | DAX1 inh-1 | DAX1 inh-2 | ssDAF-12 act | hgDAF12 agonist
COCCN1CCCc2nc(-c3ccc(F)cc3)ccc21 | 3.5 | . | 2.8 | 0.7 | 9.5
COC(=O)[C@]12C[C@H](CC(=O)N3CCCC3)C(=O)N(CCc3ccc(OC)c(OC)c3)C1=C[C@H](C1CCCC1)O[C@@H]2C | -0.4 | . | -1.3 | -2.0 | 1.6
Cc1cc(C)cc(N=C2NC(=O)/C(=C/c3cccs3)S2)c1 | -1.6 | 1.3 | -0.9 | -1.6 | -1.9
CCCCNC(=O)C[C@H]1C[C@@]2(C(=O)OC)C(=C[C@H](C(C)C)O[C@@H]2C2CC2)N(CCC2=CCCCC2)C1=O | 0.1 | . | 0.6 | -1.1 | 1.9
COC(=O)c1sccc1NC(=O)c1csc(C)c1 | 3.3 | -0.4 | -1.2 | 1.0* | 0.5
CC1CN(C(C)C)C(=S)NC1=O (centres undefined) | -0.5 | -0.8 | 3.6* | -1.1 | -0.7
O=C(O)C(Cc1c[nH]c2ccccc12)NS(=O)(=O)c1ccc2ccccc2c1 (centres undefined) | 3.7 | 0.6 | 0.3 | 0.5 | 1.0
COc1ccc(NC(=O)Nc2ccccc2C(=O)N2CCCC2)cc1OC | -0.6 | . | 1.1 | -1.0 | -1.7
Cc1ccc(C2NNC(=O)C2NC(=O)c2ccccc2)cc1 (centres undefined) | 0.6 | 4.5* | 0.9 | -0.6 | 5.0
O=[N+]([O-])c1cccc(-c2cc(-c3cc(Br)ccc3O)[nH]n2)c1 | -2.0 | -1.3 | -1.0 | -1.0 | -0.9
COc1ccc(CC(=O)Nc2ccc(/C(C)=N/NC(=O)c3ccc(OC)cc3OC)cc2)cc1 | -2.4 | 0.1 | 0.1 | -0.5 | 1.9
COc1cccc(N2CC(C(=O)Nc3nnc(SCC(=O)Nc4ccc(NC(C)=O)cc4)s3)CC2=O)c1 (centres undefined) | -0.6 | 0.9 | -1.3 | -0.7 | 0.2
Cc1cc(Nc2ccc(C)c(Br)c2)n2nc(C)nc2n1 | -0.9 | 4.4* | -0.3 | -3.5 | -0.1
Cc1cc(Br)ccc1SCC(=O)OCC(O)=C(C#N)c1nc2ccccc2[nH]1 | 3.9 | 0.1 | 0.6 | -0.6 | -0.4
Cc1nn(CC(=O)OC(C)C(=O)Nc2ccccc2[N+](=O)[O-])c(C)c1[N+](=O)[O-] (centres undefined) | 0.5 | -0.1 | 0.4 | 3.5* | -1.0
CCOc1cccc2sc(N(CCCN(C)C)C(=O)c3ccc(S(=O)(=O)N(CC)Cc4ccccc4)cc3)nc12 | 1.1 | 2.7 | -1.6 | -0.8 | 1.0
O=C1Nc2ccc(Br)cc2C1(O)c1ccccc1 (centres undefined) | 0.8 | -0.8 | -0.4 | -1.0 | 0.0
Cc1ccc(C(=O)/C=C/c2cn(CN3CCN(C)CC3)c3ccccc23)cc1 | 0.6 | 0.3 | 1.5 | -0.1 | 12.7*
Cc1ccsc1/C=N\NC(=O)c1n[nH]c2c1CCC2 | 6.0* | -1.8 | 0.6 | 1.0* | 9.8
COC(=O)c1cc2c(c3c4cc(C)ccc4n(S(=O)(=O)c4cccc(C)c4)c13)C(=O)N(C)C2 | 3.5 | . | 1.0 | -0.7 | 1.8
CC1=C(C(=O)N(C)C)CC(CC(=O)NC2CCCC2)C(=O)N1CCC1=CCCCC1 (centres undefined) | 2.8 | 2.6 | 3.6 | -0.1 | 11.6*
CCn1c(SCC(=O)Nc2ccccc2C)nc2nc3c(cc2c1=O)COC(C)(C)C3 | -0.4 | 5.5* | -1.2 | -0.6 | -0.6
COc1ccc(NC(=O)CN(C)C(=O)Cc2c[nH]c3ccccc23)cc1 | 6.4* | 0.7 | 1.2 | 0.4 | 0.2
COc1ccc(C(=O)Nc2ccccc2C(N)=O)cc1 | -0.3 | 0.5 | 1.9 | -0.4 | 12.6*
Cc1ccc(S(=O)(=O)CCC(=O)OCC(=O)N2CCc3ccccc32)cc1 | 0.4 | -1.5 | 0.5 | -0.6 | 0.4
CCc1cc2c(nc1CC)CCCN2S(=O)(=O)c1ccc(F)cc1 | -0.6 | . | 0.0 | -1.5 | -3.6
C[N+]1(CCC(=O)c2ccccc2)CCCCC1 | -0.6 | 0.7 | -0.3 | 1.7* | -3.4
